For five compounds, composite z-score and z-score results are on record in PubChem BioAssay.

Activity calls are given as the source filed them. Unless noted, how the calls were made is not given here.

For assay [1], the system named is Wnt5a (protein binding on small-molecule microarray). The assay can be described thus: Wnt5a binders on small-molecule microarray, primary screen, biophysical, 635/667 nm fluorescence (AID 1142).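 Further: fluorescence read at 667 nm with signal to noise per printed feature.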 To be noted: 635 nm fluorescence, higher = more signal.
Assay [2] in a line: cell viability in Huh7 cells, primary screen, cytotoxicity control for HCV replication inhibitor project, CellTiter-Glo luminescence, basal, 48 h (AID 1143).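 Further: Huh7 hepatoma cells carrying a hepatitis C replication reporter with no stimulus; test concentration not given here.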 To be noted: Huh7 HCV replicon, higher = more signal, called active from +8 up or from −8 down. A general note: ATP-based viability assays read luminescence as a measure of living cells.
The nature of assay [3]: P. aeruginosa biofilm formation inhibitors, primary screen, PAO1 strain, BacTiter-Glo luminescence, LB-PBS (AID 1144). To be noted: 12 h, higher = more signal.
Assay [4] can be described thus: CREB reporter modulators without forskolin, primary screen, cell-based, PC12, CRE-LacZ reporter, unstimulated (AID 1145). To be noted: no forskolin, luminescence, 4.5 h, higher = more signal, called active from +8 up or from −8 down.
Assay [5] in a line: CREB reporter modulators under forskolin, primary screen, cell-based, PC12, CRE-LacZ reporter, forskolin-stimulated (AID 1146).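 Further: PC12 cells with 6xCRE LacZ reporter stimulated by forskolin 10 µM; beta-galactosidase reporter signal reflecting CREB driven transcription.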 To be noted: luminescence, 4.5 h, higher = more signal, called active from +8 up or from −8 down.
In assay [6] the target is Streptavidin (Streptomyces avidinii) (UniProt P22629). The experiment in a line: streptavidin binders on small-molecule microarray, primary screen, artefact control for SMM compound annotation, biophysical, 635/667 nm fluorescence (AID 1147).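 Further: signal reflects streptavidin binding to arrayed compounds as a control protein.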 To be noted: streptavidin binding, higher = more signal.
Assay [7] can be described thus: small-molecule binders of probe aInhba, primary screen, biochemical, small-molecule microarray, 635/667 nm fluorescence (AID 1148).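 Further: score merges 667nm spot fluorescence with signal-to-noise for antibody binding to printed compounds.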 To be noted: higher = more signal.
Assay [8] has as its target Torsin-1A (Homo sapiens) (UniProt O14656). The experiment in a line: torsin A binders from cell lysate, primary screen, small-molecule microarray, wild-type, 635/667 nm (AID 1149). To be noted: COS7 hTOR1A-WT lysate, 635 nm fluorescence, higher = more signal.
Assay [9] has the same target. The experiment in a line: small-molecule binders of mutant TOR1A in lysate, primary screen, cell lysate, small-molecule microarray, COS7 lysate, 635/667 nm fluorescence (AID 1150).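 Further: score pools 667 nm emission and signal to noise measuring lysate protein binding.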 To be noted: COS7 hTOR1A mutant lysate, 635 nm fluorescence, higher = more signal.
For assay [10], the system named is Sonic hedgehog protein (Shh). The assay can be described thus: small-molecule binders of Shh protein, primary screen, biochemical, small-molecule microarray, 635/667 nm fluorescence (AID 1151).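 Further: Shh protein binding to compounds spotted on small-molecule microarray slides; score combines spot fluorescence intensity with signal-to-noise across triplicate slides.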 To be noted: small-molecule microarray binding, 635 nm fluorescence; higher = more signal.
A short description of assay [11]: E. coli DRC41 culture turbidity changes, primary screen, E. coli filamentation inducer project, strain DRC41, OD650, 48 h (AID 1152).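 Further: E. coli MC1000 strain DRC41 lacking acrAB efflux pump and sulA.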 To be noted: E. coli DRC41 (acrAB sulA), higher = more signal, called active from +8 up or from −8 down.
Assay [12] is described as follows: small-molecule binders of probe aLefty1, primary screen, biochemical, small-molecule microarray, 635/667 nm fluorescence (AID 1153).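 Further: score merges spot fluorescence with signal-to-noise ratio from the scanned slide images.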 To be noted: higher = more signal.
A short description of assay [13]: PSAC antagonists in infected red cells, primary screen, cell-based, P. falciparum Indochina, OD700, 1 h (AID 1154). To be noted: P. falciparum Indochina infected RBC osmotic lysis, higher = more signal, called active from +8 up or from −8 down.
Assay [14] in a line: PSAC antagonists in infected red cells, primary screen, cell-based, P. falciparum Indochina, OD700, 2 h (AID 1155).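 Further: lysis reports solute entry through the parasite surface anion channel PSAC; channel blockers reduce lysis of infected cells.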 To be noted: P. falciparum Indochina infected erythrocytes, osmotic lysis OD700; higher = more signal, called active from +8 up or from −8 down.
Assay [15] in a line: osmotic lysis modulators in infected erythrocytes, primary screen, PSAC antagonist project, cell-based, P. falciparum Indochina, OD700, 3 h (AID 1156). To be noted: higher = more signal, called active from +8 up or from −8 down.
The nature of assay [16]: PSAC antagonists in infected red cells, primary screen, cell-based, P. falciparum Indochina, OD700, 18 h (AID 1157). To be noted: P. falciparum Indochina infected erythrocytes, osmotic lysis OD700, 18 h; higher = more signal, called active from +8 up or from −8 down.
The nature of assay [17]: modulators of S6 phosphorylation in cells, primary screen, cell-based, A549, cytoblot, luminescence, serum-stimulated (AID 1158).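 Further: serum-stimulated A549 lung adenocarcinoma cells; signal is phosphorylated S6 detected by cytoblot immunostaining with HRP secondary.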 To be noted: A549 phospho-S6 cytoblot, 5 h, higher = more signal.
Assay [18] addresses NADPH oxidase 2 (Homo sapiens) (UniProt P04839). The experiment in a line: NOX2-dependent H2O2 signal modulators, primary screen, NOX inhibitor project, cell-based, HEK293-NOX2, PMA-stimulated, Amplex Red fluorescence (AID 1159). Further: test concentration not given here. To be noted: 45 min, higher = more signal, called active from +8 up or from −8 down.
Assay [19] addresses NADPH oxidase 4 (Homo sapiens) (UniProt Q9NPH5). The experiment in a line: NOX4-dependent H2O2 signal modulators, primary screen, NOX inhibitor project, cell-based, HEK293-NOX4, tetracycline-induced, Amplex Red fluorescence (AID 1160). To be noted: 45 min, higher = more signal, called active from +8 up or from −8 down.
Assay [20] addresses NADPH oxidase 5 (Homo sapiens) (UniProt Q96PH1). The experiment in a line: NOX5-dependent H2O2 signal modulators, primary screen, NOX inhibitor project, cell-based, HEK293-NOX5, Amplex Red fluorescence (AID 1161). To be noted: HEK293-NOX5, ionomycin, 45 min, higher = more signal.

Sequence of Torsin-1A (Homo sapiens) (O14656 whole entry, looked up): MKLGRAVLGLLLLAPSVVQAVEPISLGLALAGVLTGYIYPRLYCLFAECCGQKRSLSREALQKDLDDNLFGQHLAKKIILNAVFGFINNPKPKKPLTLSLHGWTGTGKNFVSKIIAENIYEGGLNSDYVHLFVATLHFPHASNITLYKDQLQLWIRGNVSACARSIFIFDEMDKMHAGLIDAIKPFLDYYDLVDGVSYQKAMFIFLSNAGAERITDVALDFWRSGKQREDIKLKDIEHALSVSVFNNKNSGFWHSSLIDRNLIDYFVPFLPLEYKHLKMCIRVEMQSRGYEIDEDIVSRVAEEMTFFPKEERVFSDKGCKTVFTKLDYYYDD
Sequence of NADPH oxidase 4 (Homo sapiens) (Q9NPH5 whole entry, looked up): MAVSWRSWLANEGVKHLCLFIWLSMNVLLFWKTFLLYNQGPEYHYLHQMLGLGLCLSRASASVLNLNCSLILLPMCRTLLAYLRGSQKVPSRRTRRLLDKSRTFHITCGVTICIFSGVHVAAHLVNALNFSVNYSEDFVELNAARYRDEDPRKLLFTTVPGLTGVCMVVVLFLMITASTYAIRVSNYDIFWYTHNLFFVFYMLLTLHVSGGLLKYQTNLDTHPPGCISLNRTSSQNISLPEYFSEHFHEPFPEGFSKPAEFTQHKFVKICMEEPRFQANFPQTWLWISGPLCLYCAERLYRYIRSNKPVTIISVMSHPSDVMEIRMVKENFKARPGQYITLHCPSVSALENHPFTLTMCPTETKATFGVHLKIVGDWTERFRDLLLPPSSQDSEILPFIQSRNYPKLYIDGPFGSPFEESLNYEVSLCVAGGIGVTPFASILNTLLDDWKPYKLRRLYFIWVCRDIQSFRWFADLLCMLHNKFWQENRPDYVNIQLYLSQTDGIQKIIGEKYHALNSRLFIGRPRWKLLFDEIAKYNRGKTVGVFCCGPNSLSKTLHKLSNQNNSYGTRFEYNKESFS
Sequence of NADPH oxidase 5 (Homo sapiens) (Q96PH1 whole entry, looked up): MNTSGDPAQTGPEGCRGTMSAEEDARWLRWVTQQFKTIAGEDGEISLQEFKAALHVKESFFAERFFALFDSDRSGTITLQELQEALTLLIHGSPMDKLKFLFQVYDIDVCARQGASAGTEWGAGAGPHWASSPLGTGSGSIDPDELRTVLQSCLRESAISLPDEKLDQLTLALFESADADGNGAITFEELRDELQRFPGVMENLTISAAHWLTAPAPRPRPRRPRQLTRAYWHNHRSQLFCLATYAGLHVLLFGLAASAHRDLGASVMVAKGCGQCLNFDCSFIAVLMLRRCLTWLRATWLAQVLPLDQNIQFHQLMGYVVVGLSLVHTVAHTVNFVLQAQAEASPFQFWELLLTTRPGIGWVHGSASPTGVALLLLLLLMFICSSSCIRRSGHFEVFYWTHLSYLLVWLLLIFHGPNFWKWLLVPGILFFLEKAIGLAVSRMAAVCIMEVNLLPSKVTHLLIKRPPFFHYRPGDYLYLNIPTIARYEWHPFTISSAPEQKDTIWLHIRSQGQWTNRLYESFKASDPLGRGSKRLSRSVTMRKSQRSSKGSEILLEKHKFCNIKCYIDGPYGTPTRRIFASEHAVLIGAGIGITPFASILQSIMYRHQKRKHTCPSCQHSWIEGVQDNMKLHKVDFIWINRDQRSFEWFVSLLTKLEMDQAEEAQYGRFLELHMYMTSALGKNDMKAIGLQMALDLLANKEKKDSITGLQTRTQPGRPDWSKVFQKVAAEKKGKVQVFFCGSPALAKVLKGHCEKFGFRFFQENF
Sequence of Streptavidin (Streptomyces avidinii) (P22629 whole entry, looked up): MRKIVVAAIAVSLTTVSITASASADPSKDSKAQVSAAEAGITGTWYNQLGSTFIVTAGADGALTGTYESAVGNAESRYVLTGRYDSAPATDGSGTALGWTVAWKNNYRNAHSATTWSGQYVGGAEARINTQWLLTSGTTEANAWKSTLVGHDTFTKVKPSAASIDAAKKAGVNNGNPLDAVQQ
Sequence of NADPH oxidase 2 (Homo sapiens) (P04839 whole entry, looked up): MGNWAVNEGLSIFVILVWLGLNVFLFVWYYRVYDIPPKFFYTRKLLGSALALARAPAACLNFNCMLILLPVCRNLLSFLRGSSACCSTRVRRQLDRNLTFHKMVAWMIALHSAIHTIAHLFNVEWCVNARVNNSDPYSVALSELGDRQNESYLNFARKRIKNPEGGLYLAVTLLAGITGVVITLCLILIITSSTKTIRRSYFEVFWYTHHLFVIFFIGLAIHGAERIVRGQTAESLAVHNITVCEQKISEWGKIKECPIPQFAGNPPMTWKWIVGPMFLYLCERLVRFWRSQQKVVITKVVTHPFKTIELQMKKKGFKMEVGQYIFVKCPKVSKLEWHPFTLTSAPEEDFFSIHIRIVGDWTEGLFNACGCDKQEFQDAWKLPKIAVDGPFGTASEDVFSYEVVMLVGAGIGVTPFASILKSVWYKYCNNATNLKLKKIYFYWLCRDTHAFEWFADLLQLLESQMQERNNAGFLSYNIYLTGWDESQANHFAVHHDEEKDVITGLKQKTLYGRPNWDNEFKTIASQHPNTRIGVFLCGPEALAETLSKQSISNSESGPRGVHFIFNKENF

`C[N+](C)(C)CCCC[C@@H]1NC(=O)[C@H]2C[C@@H](C(=O)O)[C@@H](c3ccc(O)cc3)N2C1=O`: the composite z-score in assay [1] was 0.0425; in [6], -0.206; in assay [7] it was 0.0051; in assay [8], 0.049; in assay [9], 0.38; in assay [10], 1.22. The compound also showed a composite z-score in [12] of 0.0437. Moreover, the z-score is -0.497 (inactive) in assay [2]; -1.19 (inactive) in assay [3]; 0.285 (inactive) in assay [4]; -0.744 (inactive) in assay [5]; 1.03 (inactive) in assay [11]; 3.34 (inactive) in assay [13]. For the same compound, the z-score in assay [14] was 1.17 (inactive); in [15], -2.47 (inactive); in assay [16], 0.302 (inactive); in assay [17], 1.2; in [18], -1.77 (inactive); in [19], -1.23 (inactive). The z-score in assay [20] was -0.411.

On to `CC(C)Cc1ccc(CN2CC[C@@H](NC(=O)c3ccccc3)C2)cc1`, for which the composite z-score in [1] was -0.36; in assay [6], -0.238; in assay [7], -0.157; in assay [8] it was 0.205; in [9], 0.134; in [10], -0.0199. In assay [12], the composite z-score was -0.147. Moreover, the z-score in assay [2] is -2.65 (inactive); in [3] it was 0.241 (inactive); in assay [4], 3.31 (inactive); in assay [5], 0.603 (inactive); in [11], -0.55 (inactive); in assay [13] it was 1.57 (inactive). The z-score was 1.11 (inactive) in assay [14]; 1.23 (inactive) in assay [15]; 0.33 (inactive) in [16]; 0.0681 in [17]; -0.29 (inactive) in [18]; -0.413 (inactive) in [19]. In assay [20], the z-score is -2.41.

Take `Cc1ccc(S[C@]2(C(=O)NCc3ccccc3)CC(=O)N(Cc3ccccc3Cl)[C@@H]2c2ccc(CO)cc2)cc1`: the composite z-score in assay [1] was -0.132; in assay [6] it was -0.744; in assay [7], 0.298; in assay [8] it was 0.163; in [9], 0.0869; in assay [10] it was 0.469. In assay [12], this compound returned a composite z-score of -0.0536. Besides, the z-score in assay [2] is -1.87 (inactive); in [3] it was -0.491 (inactive); in assay [4] it was -0.0512 (inactive); in assay [5] it was -0.226 (inactive); in assay [11], -0.71 (inactive); in assay [13], 3.22 (inactive). Also, the z-score was 0.328 (inactive) in assay [14]; 2.98 (inactive) in assay [15]; 0.254 (inactive) in [16]; -0.121 in assay [17]; -0.703 (inactive) in assay [18]; -0.666 (inactive) in assay [19]. The compound also came in with a z-score in [20] of -0.778.

`COC(=O)C(CC#Cc1ccc2c(c1)[C@]1(C(=O)N2)[C@H](C(=O)NC[C@H](O)c2ccccc2)[C@H]2C(=O)O[C@H](c3ccccc3)[C@H](c3ccccc3)N2[C@@H]1c1ccc(O)cc1)C(=O)OC`: the composite z-score was -0.174 in assay [1]; -0.765 in assay [6]; -0.0736 in assay [7]; -0.93 in assay [8]; -0.62 in assay [9]; 0.21 in assay [10]. For the same compound, the composite z-score in assay [12] was -0.445. Besides, the z-score in assay [2] is -0.187 (inactive); in assay [3], 1.07 (inactive); in assay [4], 0.488 (inactive); in assay [5] it was -0.517 (inactive); in assay [11], -1.21 (inactive); in assay [13] it was 1.44 (inactive). Besides, the z-score is 0.21 (inactive) in assay [14]; -0.506 (inactive) in [15]; -0.0801 (inactive) in [16]; -0.0784 in assay [17]; 1.4 (inactive) in assay [18]; 0.691 (inactive) in assay [19]. Also, in assay [20], the z-score amounted to 1.33.

On to `CCCCCN1CC=CC23O[C@@H]4/C=C\CCCOC(=O)C4[C@H]2C(=O)N(CCO)[C@@H]3C1=O` (stereo not given in full), for which the composite z-score is -0.243 in [1]; -0.666 in assay [6]; -0.183 in assay [7]; 0.642 in [8]; 1.58 in assay [9]; 0.0256 in [10]. Moreover, the composite z-score in [12] is -0.103. The z-score in [2] is -2.03 (inactive); in assay [3], -2.97 (inactive); in assay [4], -1.98 (inactive); in assay [5] it was -0.508 (inactive); in assay [11] it was 3.1 (inactive); in [13] it was 0.592 (inactive). Besides, the z-score in [14] was 0.177 (inactive); in assay [15], -0.608 (inactive); in [16], -0.776 (inactive); in assay [17], 1.48; in [18], 0.88 (inactive); in assay [19], 0.261 (inactive). In assay [20], this compound showed a z-score of 2.19.
